Measurements taken from the supplement of paper PMC9694430.
Where “and” joins values, the source holds several entries; their conditions need not be identical. Equal entries are not always repeated.

What was measured:
Experiment in all cases: thermal shift delta Tm vs DMSO control; higher = stronger stabilization (binding)
Settings in all cases: 12.5 µM; protein concentration 2 µM
LOC_OS02G45750-cb003 = system: LOC_OS02G45750-cb003
Summary of the method: (§1)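 Thermal shift values come from differential scanning fluorimetry on purified rice kinase domains made in E. coli, with melting temperatures obtained from Boltzmann fits. Samples of 19.5 μl held 2 μM kinase, 100 mM potassium phosphate pH 7.5, 150 mM NaCl, 10% glycerol, 5 × SYPRO Orange and compound in DMSO, and were heated from 25°C to 95°C at 0.05°C/s. Each shift is a triplicate mean relative to the DMSO-only protein sample.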

LOC_OS02G54510-cb004 = system: LOC_OS02G54510-cb004
Summary of the method: as §1

LOC_OS03G04050-cb001 = system: LOC_OS03G04050-cb001
Summary of the method: as §1

LOC_OS03G12390-cb001 = system: LOC_OS03G12390-cb001
Summary of the method: as §1

LOC_OS03G27990-cb004 = system: LOC_OS03G27990-cb004
Summary of the method: as §1

LOC_OS03G50450-cb001 = system: LOC_OS03G50450-cb001
Summary of the method: as §1

LOC_OS03G50810-cb003 = system: LOC_OS03G50810-cb003
Summary of the method: as §1

LOC_OS04G35114-cb001 = system: LOC_OS04G35114-cb001
Summary of the method: as §1

LOC_OS04G38480-cb003 = system: T1, LOC_OS04G38480-cb003
T1 sequence (whole entry): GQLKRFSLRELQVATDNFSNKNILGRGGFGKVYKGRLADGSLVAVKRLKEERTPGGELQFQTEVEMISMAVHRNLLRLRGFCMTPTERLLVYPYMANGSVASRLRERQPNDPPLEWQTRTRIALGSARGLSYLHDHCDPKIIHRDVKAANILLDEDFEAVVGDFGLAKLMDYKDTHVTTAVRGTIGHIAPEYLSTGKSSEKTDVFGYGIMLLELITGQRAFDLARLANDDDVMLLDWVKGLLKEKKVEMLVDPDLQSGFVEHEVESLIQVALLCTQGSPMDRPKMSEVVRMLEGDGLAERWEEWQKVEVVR
Summary of the method: as §1

LOC_OS04G41100-cb001 = system: T2, LOC_OS04G41100-cb001
T2 sequence (whole entry): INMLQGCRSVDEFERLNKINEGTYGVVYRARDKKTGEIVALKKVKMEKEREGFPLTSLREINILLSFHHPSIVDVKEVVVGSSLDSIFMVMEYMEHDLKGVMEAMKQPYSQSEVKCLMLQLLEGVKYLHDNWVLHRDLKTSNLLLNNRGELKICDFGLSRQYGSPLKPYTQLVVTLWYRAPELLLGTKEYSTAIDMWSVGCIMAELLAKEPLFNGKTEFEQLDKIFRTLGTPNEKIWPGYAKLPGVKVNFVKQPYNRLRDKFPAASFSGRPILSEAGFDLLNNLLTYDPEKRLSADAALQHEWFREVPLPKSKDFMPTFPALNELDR
Summary of the method: as §1
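Further: purified Escherichia coli-expressed rice kinase domain construct.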

| SMILES | thermal shift delta Tm (LOC_OS02G45750-cb003) | thermal shift delta Tm (LOC_OS02G54510-cb004) | thermal shift delta Tm (LOC_OS03G04050-cb001) | thermal shift delta Tm (LOC_OS03G12390-cb001) | thermal shift delta Tm (LOC_OS03G27990-cb004) | thermal shift delta Tm (LOC_OS03G50450-cb001) | thermal shift delta Tm (LOC_OS03G50810-cb003) | thermal shift delta Tm (LOC_OS04G35114-cb001) | thermal shift delta Tm (LOC_OS04G38480-cb003) | thermal shift delta Tm (LOC_OS04G41100-cb001) |
| --- | --- | --- | --- | --- | --- | --- | --- | --- | --- | --- |
| CN1CCC(Nc2nc(Nc3ccc(Oc4ccccc4)cc3)c3c(=O)[nH]cc(Br)c3n2)CC1 | 6.91 °C | 0.98 °C | 0.8 °C | 2.05 °C | 1.75 °C | 1.67 °C | 2.6 °C | 4.37 °C | 2.13 °C | 0.75 °C |
| COc1cc2ncnc(Oc3cccc(NC(=O)Nc4cc(C(C)(C)C(F)(F)F)on4)c3)c2cc1OC | 0.81 °C | 1.05 °C | 0.36 °C | 0.21 °C | 0.47 °C | 0.59 °C | 0.19 °C | 0.57 °C | 0.16 °C | 0.2 °C |
| Cc1nc(-c2cn3c(n2)-c2ccc(-c4cnn(C(C)(C)C(N)=O)c4)cc2OCC3)n(C(C)C)n1 [Taselisib (GDC 0032)] | 1.34 °C | 0.17 °C | 0.54 °C | -0.31 °C | 0.3 °C | 0.34 °C | -0.05 °C | 0.68 °C | 0.83 °C | 0.38 °C |
| Cn1cc(-c2ccc(F)c(C(F)(F)F)c2)nc1C1CCN(c2ncnc3[nH]ncc23)CC1 | 0.33 °C | 0.45 °C | 0.47 °C | -0.18 °C | 0.44 °C | 0.81 °C | 0.37 °C | 0.97 °C | 0.91 °C | 0.15 °C |
| Cc1c[nH]c(/C=C2\C(=O)Nc3ccccc32)c1CCC(=O)O | 2.76 °C | 0.94 °C | 0.06 °C | 8 °C | 0.79 °C | 4.67 °C | 2.36 °C | 8.73 °C | 3.46 °C | 0.43 °C |
| O=C1Nc2ccccc2/C1=C1/Nc2ccccc2C1=O [Indirubin] | 2.07 °C | 0.45 °C | 0.62 °C | 0.59 °C | 0.23 °C | 0.08 °C | 1.48 °C | 3.86 °C | 0.97 °C | 0.98 °C |
| CCc1cnn2c(NCc3ccc[n+]([O-])c3)cc(N3CCCC[C@H]3CCO)nc12 | 0.58 °C | 0.19 °C | 0.27 °C | 1.31 °C | 0.33 °C | 0.63 °C | 0.67 °C | 0.57 °C | 0.56 °C | 0.68 °C |
| CNC(=O)c1cc(Oc2ccc(NC(=O)Nc3ccc(Cl)c(C(F)(F)F)c3)c(F)c2)ccn1 [Regorafenib (BAY 73-4506)] | 0.96 °C | 0.56 °C | 0.64 °C | 0.1 °C | 0.17 °C | 0.33 °C | 0.11 °C | 0.48 °C | 0.48 °C | 0.52 °C |
| CC1Oc2cc(cnc2N)-c2c(nn(C)c2C#N)CN(C)C(=O)c2ccc(F)cc21 (stereo not given) | 1.05 °C | 0.8 °C | 0.3 °C | 6.42 °C | 0.12 °C | -0.13 °C | 0.66 °C | 0.69 °C | 2.3 °C | 0.38 °C |
| Cc1csc(-c2nnc(Nc3ccc(Oc4ncccc4-c4ccnc(N)n4)cc3)c3ccccc23)c1 | 1.33 °C | 0.9 °C | 0.3 °C | 0.26 °C | 0.96 °C | 0.26 °C | 0.96 °C | 1.18 °C | 2.54 °C | 1.68 °C |
| O=C(NC1CCNCC1)c1n[nH]cc1NC(=O)c1c(Cl)cccc1Cl | 0.66 °C and 1.33 °C | 0.11 °C and 0.36 °C | 0.15 °C and 0.29 °C | 0.1 °C and 0.19 °C | 0.04 °C and 0.36 °C | 0.11 °C and 0.36 °C | 0.29 °C and 0.51 °C | 0.48 °C and 0.71 °C | 0.07 °C and 1.75 °C | 7.15 °C and 7.57 °C |
| CC[C@@H](N)CNc1ccnc(-c2cc(-c3cnn(C)c3)ccc2O)n1 | 2.91 °C | -0.17 °C | 0.27 °C | 0.67 °C | 0.75 °C | 0.74 °C | 1.49 °C | 6.46 °C | 1.41 °C | 2.6 °C |
| CC(=O)Nc1nc(C)c(-c2ccc(Cl)c(S(=O)(=O)NCCO)c2)s1 | 1.06 °C | 0.31 °C | 0.56 °C | 0.64 °C | 0.19 °C | 0.73 °C | 0.75 °C | 1.53 °C | 0.78 °C | 0.77 °C |
| CNS(=O)(=O)C[C@H]1CC[C@H](N(C)c2[nH]cnc3nccc2-3)CC1 [Oclacitinib] | 3.43 °C | 0.36 °C | 0.63 °C | 1.78 °C | 1.09 °C | 1.35 °C | 1.01 °C | 1.87 °C | 0.99 °C | 0.23 °C |
| C[C@@H]1CN(CC(=O)Nc2ccc3c(c2)Cc2cccc(-c4cc(=O)cc(N5CCOCC5)o4)c2S3)C[C@H](C)O1 | 0.27 °C | -0.11 °C | 0.02 °C | 0.37 °C | -0.04 °C | 0.03 °C | 0.14 °C | 0.37 °C | -0.13 °C | 0.23 °C |
| CC(C)(O)CNc1ncc(-c2ccnc(Nc3ccncc3)n2)c(CC2CC2)n1 [VPS34 inhibitor 1 (Compound 19, PIK-III analogue)] | 2.27 °C | 0.29 °C | 0.5 °C | 0.77 °C | 0.32 °C | 0.37 °C | 0.9 °C | 1.51 °C | 1.97 °C | 0.43 °C |
| CC(C)[C@H](CO)Nc1nc(Nc2cccc(Cl)c2)c2ncn(C(C)C)c2n1 [Purvalanol A] | 5.95 °C | 2.06 °C | 0.15 °C | 3.95 °C | 3.63 °C | 7.22 °C | 2.8 °C | 6.09 °C | 1.87 °C | 0.54 °C |
| C=CC(=O)Nc1cccc(Oc2nc(Nc3ccc(N4CCN(C)CC4)cc3OC)ncc2Cl)c1 | 0.22 °C | 0.42 °C | 0.85 °C | 5.06 °C | 1.09 °C | 0.52 °C | 2.04 °C | 0.9 °C | -0.58 °C | 0.39 °C |
| O=C(NCCO)c1cccc(-c2cc(Nc3ccc(OC(F)(F)F)cc3)ncn2)c1 | -1.95 °C | 0.81 °C | 0.63 °C | -0.13 °C | 0.4 °C | 0.68 °C | 0.15 °C | 0.49 °C | 0.52 °C | 0.56 °C |
